Screens: PubChem BioAssay, National Center for Advancing Translational Sciences (NCATS)
The list is not random: actives were taken first. Their share in the collection is about 19%.
KB-3-1 cytotox: qHTS assay for MDR1-selective chemotherapeutics: Primary screen using the parental adenocarcinoma cell KB-3-1 | KB-3-1 viability, CellTiter-Glo ATP luminescence, 72 h | Potency, µM (titrated, usually from 46.1 µM), hits mostly cytotoxic | hit rate 1.4% among 400,000 | AID 1347075, 2019; also: nearly all actives have a fitted effect of over 60% in size
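Multi-concentration cytotoxicity screen in KB-3-1 cells grown in DMEM lacking phenol red with 10% FBS. After 72 h at 37 °C with compound, ATP-dependent luminescence was recorded.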
HT1080-NT tox: qHTS for induction of synthetic lethality in tumor cells producing 2HG: qHTS for the HT-1080-NT fibrosarcoma cell line; HT-1080-NT fibrosarcoma viability, CellTiter-Glo ATP luminescence, 48 h; Potency, µM (titrated, usually from 46.1 µM), hits mostly cytotoxic; hit rate 1.6% among 360,000;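 also: NT is the 2HG producing partner of a matched IDH1 knockdown line; nearly all actives have a fitted effect of over 55% in size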
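A 48-hour cytotoxicity screen used HT-1080-NT cells plated 2 hours before compound delivery. ATP-based CellTiter-Glo luminescence measured viability, normalized to DMSO and no-cell controls.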
HT1080 IDH1KD tx: qHTS for induction of synthetic lethality in tumor cells producing 2HG: qHTS for the HT-1080-IDH1KD cell line; AID 686971, 2013; hit rate 2% among 360,000; Potency, µM (series often up to 46.1 µM), usual class: cytotoxic; HT-1080 IDH1 knockdown viability, ATP luminescence, 48 h
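Luminescent ATP read-out (CellTiter-Glo, 10 min at room temperature) after 48 h compound exposure at 37 °C gave viability of IDH1-knockdown HT-1080 cells. Activity was normalised to DMSO and cell-free wells, then fitted as concentration-response curves.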
DT40 TDP1 no CPT: qHTS for Inhibitors of human tyrosyl-DNA phosphodiesterase 1 (TDP1): qHTS in cells in absence of CPT; DT40 Tdp1-/- hTDP1 cells, no CPT, ATP luminescence, 48 h; Potency, µM (doses to about 46.2 µM), hits mostly inhibitors; hit rate 15% among 420,000; AID 686978, 2013; also: nearly all actives have a fitted effect of over 55% in size
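Growth of hTDP1-complemented DT40 Tdp1-knockout cells is measured by ATP luminescence after at least 48 hr compound exposure at 37 °C, with DMSO substituting for the 20 nM CPT used in the parallel screen.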
TDP1 cell CPT: qHTS for Inhibitors of human tyrosyl-DNA phosphodiesterase 1 (TDP1): qHTS in cells in presence of CPT. Potency, µM (highest dose often 46.2 µM), actives largely listed as inhibitors. AID 686979, 2013. hit rate 12% among 420,000. chicken DT40 Tdp1-/-;hTDP1 cells + 20 nM CPT, ATP luminescence, 48 h; also: nearly all actives have a fitted effect of over 55% in size
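Chicken DT40 Tdp1-/- cells stably complemented with human TDP1 were seeded at 400 cells/well in medium containing 20 nM camptothecin, exposed to pin-transferred compounds, and grown at 37 °C for at least 48 hr. Viability was read as ATP luminescence.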
KB-V1 MDR tox: qHTS assay for MDR1-selective chemotherapeutics: Primary screen using the drug-selected MDR subline cells KB-V1; KB-V1 MDR cells viability, CellTiter-Glo, 72 h; Potency, µM (titrated, usually from 46.1 µM), usual class: cytotoxic; hit rate 3.4% among 400,000; AID 1347076, 2019; also: nearly all actives have a fitted effect of over 60% in size
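Cytotoxicity toward P-gp-expressing KB-V1 cells was determined as loss of CellTiter-Glo luminescence after 72 h at 37 degrees C. Compounds were tested in quantitative HTS format across a concentration range, with curves fitted to normalized data.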
A number is an active result; i = inactive; ? = inconclusive; nt = not tested or not shown. Calls follow the shape of the dose curve; as a rule, active = well fitted curve in the direction sought with a large enough effect; inconclusive = small, poorly fitted or top-dose-only effect, or another doubt; inactive = no such curve, though single readings can be large; an effect the other way counts as inactive or inconclusive.

SMILES	KB-3-1 cytotox	HT1080-NT tox	HT1080 IDH1KD tx	DT40 TDP1 no CPT	TDP1 cell CPT	KB-V1 MDR tox
CCOCCCn1c(=N)c(S(=O)(=O)c2ccc(C)cc2)cc2c(=O)n3cccc(C)c3nc21	i	nt	nt	nt	nt	?
COc1cc(/C=C/C(=O)Nc2ccc(N3CCCCC3)c(S(=O)(=O)Nc3ccccc3Cl)c2)cc(OC)c1OC	i	i	i	2.6µM	?	i
Cc1ccc(Cn2c(CCNC(=O)c3cccc(C)c3)nc3ccccc32)cc1	nt	nt	nt	?	18µM	nt
Cc1cc(F)ccc1S(=O)(=O)Nc1ccc2oc3c(c2c1)CC(C)CC3 (centres undefined)	i	nt	nt	?	?	?
Cc1cccc(NC(=O)c2n[nH]c([N+](=O)[O-])c2Br)c1C	?	?	26µM	?	i	?
Cc1cc(C)cc(N2CC(O)=C(c3nc4ccccc4c(=O)[nH]3)C2=N)c1	15µM	i	i	9.2µM	13µM	?
COc1ccccc1NC(=O)C(=O)N1N=C(C(C)C)CC1(O)C(F)(F)F (centres undefined)	i	?	?	i	i	i
C[C@@H]1CN([C@H](C)CO)S(=O)(=O)c2ccc(C#Cc3ccccc3F)cc2O[C@H]1CN(C)C(=O)c1ccc2c(c1)OCO2	?	?	?	6.51µM	18.4µM	?
COCC(=O)N1c2nc(C(C)C)nn2C2(CCCCC2)[C@@H]2CCCC[C@@H]21	nt	nt	nt	2.91µM	2.91µM	nt
CC(=O)c1c(C)[nH]c(C(=O)N2CCN(c3cc(Cl)ccc3C)CC2)c1C	4.61µM	16.4µM	23.1µM	5.8µM	10.3µM	i
c1ccc(SSc2ccccn2)nc1	i	?	?	4.6µM	2.9µM	i
CCOc1ccccc1Nc1nnc(SCC(=O)Nc2nc(-c3ccc(OC)cc3)cs2)s1	i	i	i	i	i	i
CCN(C(=O)CSc1nnc(-c2ccc(F)cc2)n1C)C1CCS(=O)(=O)C1 (centres undefined)	i	i	i	i	i	i
O=C(Nc1ccccc1C(F)(F)F)N1CC=C(c2c[nH]c3ccccc23)CC1	i	nt	nt	25.9µM	20.6µM	i
Clc1cccc(Nc2ncnc3c2cnn3-c2ccccc2)c1	i	i	i	?	?	i
COc1ccc(N=C2CCS(=O)(=O)c3sccc32)cc1	i	i	?	?	9.2µM	i
CCC1CN(C(=O)NCc2ccc(F)cc2)c2cc(C)ccc2O1 (centres undefined)	?	i	i	?	?	i
O=C(Nc1ccccc1C(F)(F)F)c1ccc2oc(=O)c(S(=O)(=O)c3ccc(F)cc3)cc2c1	?	nt	nt	i	i	i
CCOC(=O)C1(CCOc2ccccc2)CCN(Cc2cc(OC)ccc2OC)CC1	i	i	i	15µM	?	i
CCC(=O)N1CCC(C)(C(=O)Nc2ccc3c(c2)OCO3)C1 (centres undefined)	i	i	i	i	?	i
CC(C)(C)N(Cc1ccccc1)C(=O)COC(=O)C1CC1	i	i	i	i	i	i
Cc1cccc(N2CCN(C(=O)CCC(=O)N3CC(C)Oc4ccc(C)cc43)CC2C)c1 (centres undefined)	i	i	i	?	16µM	i
COC(=O)c1ccc(NC(=S)NC2CCCCC2C)cc1 (centres undefined)	?	?	?	26µM	23µM	?
CCOC(=O)C1=C(C)N=c2s/c(=C\c3cccc(OCC(=O)O)c3)c(=O)n2C1c1ccccc1OC (centres undefined)	i	i	i	i	i	i
COc1ccc(OC)c(-c2csc(NC(=O)Cn3[nH]c(=O)c4ccccc4c3=O)n2)c1	i	?	21µM	?	?	i
SMILES	KB-3-1 cytotox	HT1080-NT tox	HT1080 IDH1KD tx	DT40 TDP1 no CPT	TDP1 cell CPT	KB-V1 MDR tox
CC(=O)N1c2c(ccc3ccccc23)C(C)CC12CCCCC2 (centres undefined)	i	i	i	?	?	i
Oc1ccc(/C=N/N=C/c2ccc(O)cc2)cc1	i	i	i	i	i	?
Cc1ccccc1Oc1cc(-n2ncc(Cl)c(Cl)c2=O)ncn1	14.6µM	13µM	7.31µM	0.411µM	0.651µM	i
COc1ccc(Cl)cc1NC(=O)CSC1=Nc2ccccc2C2=NC(CCC(=O)NCc3ccc(F)cc3)C(=O)N12 (centres undefined)	nt	nt	nt	16µM	23µM	nt
CC(C)(C)N(Cc1ccccc1)C(=O)COC(=O)C1CCN(c2ccc(C(F)(F)F)cn2)CC1	?	?	i	15µM	?	?
CCOc1ccc(C(=O)N2CCN(Cc3cc(=O)n4nc(-c5cccc(OC)c5)sc4n3)CC2)cc1	i	nt	nt	21µM	?	i
O=C(Nc1cccc(S(=O)(=O)N2CCCCC2)c1)Nc1ccc(Cl)cc1Cl	?	21µM	16µM	?	?	?
COc1ccc(N(CC(=O)NCC(C)C)S(=O)(=O)c2ccccc2)cc1	i	i	i	i	i	?
CCCn1c(CN2CCN(C(=O)OCC)CC2)nc2cc(NC(=O)C(C)C)ccc21	?	i	?	12µM	21µM	?
O=C(Nc1ccc(S(=O)(=O)NCC2CCCO2)cc1)c1ccc(Cl)cc1[N+](=O)[O-] (centres undefined)	i	i	i	?	8.2µM	i
CN(C)CCOc1ccc(C(C)(C)c2ccccc2)cc1	i	i	i	?	?	i
O=c1c2c([nH]n1-c1ccccc1)CCSC2	i	i	i	i	?	i
O=C(c1cc(Cl)ccc1Cl)N1CCN(c2ccccn2)CC1	i	i	i	i	i	?
COc1ccc(C(CC(=O)c2ccccc2)C2CCCCC2=O)cc1 (centres undefined)	i	i	i	i	16µM	?
N#C/C(=C\c1ccccc1Cl)C(=O)Nc1ccccn1	i	i	i	i	i	?
O=C(N[C@H]1CCC(=O)N([C@H](CSc2ccc(Br)cc2)Cc2ccccc2)CC1)OCc1ccccc1	?	i	i	18µM	?	i
COc1ccc(CN(CCC(c2ccccc2)c2ccc(OC(C)C)cc2)C(=O)CCl)cc1OC (centres undefined)	10µM	1.5µM	1.6µM	2.9µM	2.1µM	8.2µM
Cc1nc2nc(SCC(=O)N(C)Cc3ccccc3)nn2c(C)c1Cc1ccccc1Cl	i	nt	nt	?	?	i
